PubChem BioAssay AID720579 (National Center for Advancing Translational Sciences (NCATS), 2013)
Hit rate of the full screen: of about 310,000 compounds, about 1,900 (0.61%) were called active. Another 8% or so got no clear call; they are omitted. This excerpt belongs to a sample that is enriched for actives. Unmarked numbers belong to inactive results. Calls come from the whole dose curve; tested in A549 cells.

assay: qHTS for Stage-Specific Inhibitors of Vaccinia Orthopoxvirus: mCherry Reporter Primary qHTS; settings: Vaccinia virus mCherry reporter infection, fluorescence; series mostly up to 36.5 µM; activity change, negative = inhibition: at the top concentration; note: nearly all actives have a fitted effect of over 35% in size
% is set by controls: 0 for no effect and ±100 for the full control effect; potency is the fitted concentration of half-maximal effect.

Row | SMILES | outcome | Potency | activity change, negative = inhibition [%]
1 | CCC(C)C(=O)O[C@@H]1C[C@@]2(C)C(c3ccoc3)OC(=O)CC23OC2(C)O[C@@]14[C@@]1(C)C(CC(=O)OC)C5(C)CC1(O)C(O)(C5OC(=O)C1(C)OC1C)C(OC(C)=O)[C@@]34O2 (some centres undefined) | inactive |  | 
2 | CCCn1c(=N)n(CC(=O)c2ccc(Cl)c(Cl)c2)c2ccccc21 |  |  | -14.5
3 | CC(C)(C)NCC(O)COc1cccc2[nH]c(=O)[nH]c12 (centres undefined) |  | inactive | 
4 | Cc1oc2c(c1C(=O)N1CCOCC1)C(=O)c1ccccc1C2=O |  | 11.2 µM (active) | 
5 | CN(C(=O)c1cccc(NC(=O)Cc2cccc(NC(=O)C3CCCN(C(=O)C4CC4)C3)c2)c1)C1CCC1 (centres undefined) | inactive |  | 
6 | CCN1C(=O)[C@H]2[C@@H](c3ccc(C(F)(F)F)cc3)N[C@]3(CCCN(Cc4ccc(Br)cc4)C3=O)[C@H]2C1=O |  |  | -26.8
7 | Fc1cccc(Cc2c(-c3ccc(Cl)cc3)nc3ccc(Cl)cn23)c1 |  |  | 1.23
8 | CCOc1ccc(C(NC(=O)c2cc(OC)c(OC)c(OC)c2)c2cc(Cl)c3cccnc3c2O)cc1 (centres undefined) |  | 10 µM (active) | 
9 | CCOC(=O)C1CCCN(C(=O)c2cc(-c3cccs3)oc2C)CC1 (centres undefined) |  |  | 49
10 | COc1ccc(NC(=O)c2nc(-n3nc(C)cc3C)ccc2Cl)cc1Cl |  |  | -18.6
11 | Cc1cc(N/N=C\c2ccc(Br)cc2)nc(-n2nc(C)cc2C)n1 |  | 2.24 µM (active) | 
12 | CCCc1ccc(C(O)c2ncc(-c3cccc(OC)c3)[nH]2)cc1 (centres undefined) |  |  | 3.12
13 | O=C(Nc1ccccc1)c1ccc2c(c1)OCCCO2 |  |  | -14.5
14 | CC(C)Nc1nc(NCCOc2ccccc2Cl)c2sccc2n1 |  |  | -28.6
15 | Cc1ccc(S(=O)(=O)N2CC3C(=O)C[C@@H](c4ccccc4Cl)N(S(=O)(=O)c4ccc(C)cc4)C3CC2c2ccccc2)cc1 (some centres undefined) |  |  | -0.55
16 | CN(C)c1ccc(/C=C/C(=O)c2ccc(O)cc2)cc1[N+](=O)[O-] |  | 15.8 µM (active) | 
17 | COc1ccc(/C=N/Nc2nc3ccccc3c(=O)[nH]2)cc1 | inactive |  | 
18 | O=C(NCCOc1ccccc1)N1[C@H]2CC[C@@H]1C=C(c1ccc(F)cc1OCc1ccccc1)C2 | inactive |  | 
19 | O=C(C[C@H]1C[C@H](C(=O)N2CCOCC2)[C@@]2(CCC3CCCC3)c3[nH]c4ccc(Cl)cc4c3CCN2C1=O)NCc1ccco1 |  | 7.08 µM (active) | 
20 | COc1ccc(-c2ccc(C(=O)NCCN3CCOCC3)c3occc23)c(C)c1 | inactive |  | 
21 | Cc1nn(-c2ccccc2)c(C)c1NC(=O)COc1ccc(Cl)cc1Cl |  |  | -12.6
22 | Brc1cccc[n+]1Cc1cccc(C[n+]2ccccc2Br)c1 |  |  | 31.5
23 | CCOC(=O)c1ccccc1C(=O)N1CCOCCOCCOCC1 |  |  | -10.9
24 | CC(C)(C)S(=O)N1Cc2cc(C(=O)NCCCN3CCOCC3)nc(-c3cccc(-c4cc5ccccc5o4)c3)c2[C@H]1CCO (some centres undefined) |  |  | 14.1
25 | Cc1ccc(NC(=O)Cn2sc3ccccc3c2=O)cc1 | inactive |  | 

Row | SMILES | outcome | Potency | activity change, negative = inhibition [%]
26 | CC(=O)NCCNC(=O)c1cc(-c2cccc3ccccc23)nc2ccccc12 |  |  | -12.7
27 | COc1ccc(CC2c3cc(OC)c(OC)cc3CC[N+]2(C)CCC(=O)OCCCCCOC(=O)CC[N+]2(C)CCc3cc(OC)c(OC)cc3C2Cc2ccc(OC)c(OC)c2)cc1OC (centres undefined) |  | 15.8 µM (active) | 
28 | CCCCOc1ccc(C(=O)NO)cc1 |  |  | -10.8
29 | CCOC(=O)[C@]12CCCC=C1N(CCC1=CCCCC1)C(=O)[C@H](CC(=O)N1CCSCC1)C2 |  |  | -9.06
30 | CN(C)CCNC(=O)c1ccc(Cl)c2cc3ccccc3nc12 |  | 1.78 µM (active) | 
31 | O=C(c1ccc(CS(=O)Cc2ccccc2Cl)o1)N1CCN(c2ccccc2)CC1 (centres undefined) |  |  | -6.54
32 | CCc1ccc(C(=O)NNC(=O)C2CCN(c3ncnc4sc(C)c(C)c34)CC2)cc1 |  |  | -18.3
33 | CC1(C)OC(=O)C2=C(C[C@@H](C3CCCCC3)O[C@@H]2c2ccc(Cl)cc2)O1 |  |  | 4.01
34 | COc1cccc(-c2cc3nc(NCc4ccccc4OC)n(C)c(=O)c3s2)c1 |  |  | -20.6
35 | COc1ccc(C(C(=O)Nc2c(C)cccc2C)N2CCN(c3ccc(C)cc3)CC2)cc1 (centres undefined) |  |  | -24.2
36 | CN(C(=O)CN1CCN(c2cc(-c3ccc(OCc4ccccc4)cc3)ncn2)CC1)c1ccccc1 |  | 7.94 µM (active) | 
37 | FC(F)(F)c1cccc(N/N=C/c2ccccc2)c1 | inactive |  | 
38 | COc1ccc(CC(=O)NC(C)CCc2ccccc2)cc1 (centres undefined) |  |  | 2.27
39 | CN(C)c1ccc(/C=N\Nc2ccc([N+](=O)[O-])cc2[N+](=O)[O-])cc1Cl |  |  | -14.1
40 | CSc1ccc(CN2CCC2(C)C(=O)Nc2ccc(C)c(O)c2)cc1 (centres undefined) |  |  | -10.1
41 | COc1ccc(CNC(=O)C[C@H]2C[C@H](C(=O)N3CCOCC3)[C@@]3(CCC4CCCC4)c4[nH]c5ccc(Cl)cc5c4CCN3C2=O)cc1OC |  |  | -27.5
42 | CCc1nc2c(OCc3ccc(C(F)(F)F)cc3)cccn2c1N(C)C(=O)CC(C)C |  |  | -0.664
43 | CC(C)Sc1nc(N)nc2c1ncn2C1OC(CO)C(O)C1O (centres undefined) |  |  | -9.34
44 | CC1(Oc2ccc(Cl)cc2)CCN(Cc2csc3ccccc23)C1 (centres undefined) |  |  | -6.34
45 | Cc1ccc(S(=O)(=O)N2CCC(C(=O)Nc3cc(C)ccc3C)CC2)cc1 | inactive |  | 
46 | CCN(CC)c1ccc(/C=N/Nc2nc(C)cc(C)n2)c(O)c1 |  | 2.51 µM (active) | 
47 | CSCCC(C(=O)NC(C)(C)C)n1c(-c2ccccc2)nc2ccccc21 (centres undefined) | inactive |  | 
48 | C=CCC[C@H](Cc1ccc(F)cc1)C(=O)OC[C@@H](NC(=O)[C@@H](CC=C)CC(=O)N[C@H](CO)Cc1ccccc1)C(C)(C)C |  | 12.6 µM (active) | 
49 | Cc1ccc(C)c(S(=O)(=O)N2CCN(c3ncnc4sccc34)CC2)c1 |  | 7.08 µM (active) | 
